Experiment [1] can be described thus: qHTS of pediatric cancer cell lines to identify multiple opportunities for drug repurposing: Primary screen for LAN-5 cells (AID 1347100). Further: potency means the concentration at half of the fitted maximal effect.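 On activity change, negative = cytotoxic: plate controls were DMSO neutral control for no effect and bortezomib positive control for full effect.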 In a few lines: (§1)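 Cells (500-1,000/well) rested 5 h, then received compounds for 48 h; metabolically active cells were measured by CellTiter-Glo luminescence. Final concentrations spanned up to 46 µM (MIPE, 11-point) or 0.59 nM-46 µM (NPC, 8-point) in primary screens, 11-point in follow-ups.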
In general terms: In qHTS, concentration-response curves come from the screen itself.

Experiment [2] in a line: qHTS of pediatric cancer cell lines to identify multiple opportunities for drug repurposing: Primary screen for BT-12 cells (AID 1347101). Further: nearly all actives have a fitted effect of over 25% in size. Further: potency means the concentration at half of the fitted maximal effect.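 On activity change, negative = cytotoxic: plate controls were DMSO for no effect and bortezomib positive control for full effect.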 The method, boiled down:
as §1

A short description of experiment [3]: qHTS of pediatric cancer cell lines to identify multiple opportunities for drug repurposing: Primary screen for Rh18 cells (AID 1347102). Further: nearly all actives have a fitted effect of over 65% in size. Further: potency means the concentration at half of the fitted maximal effect. On activity change, negative = cytotoxic: on the % scale 0 is the no-effect control and ±100 the full control effect. The method, boiled down:
as §1

The nature of experiment [4]: qHTS of pediatric cancer cell lines to identify multiple opportunities for drug repurposing: Primary screen for OHS-50 cells (AID 1347103). Further: nearly all actives have a fitted effect of over 40% in size. Further: potency means the concentration at half of the fitted maximal effect.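 On activity change, negative = cytotoxic: plate controls were DMSO neutral control for no effect and bortezomib positive control for full effect.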 The method, boiled down:
as §1

A short description of experiment [5]: qHTS of pediatric cancer cell lines to identify multiple opportunities for drug repurposing: Primary screen for RD cells (AID 1347104).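 Further: plate controls were DMSO for no effect and bortezomib for full effect; nearly all actives have a fitted effect of over 55% in size.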 In a few lines: (§2)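 Cells seeded at 500-1,000 cells/well in growth media, rested 5 hours at 37 degrees C, 5% CO2, then dosed; MIPE compounds at 11-point (from 0.78 nM) and NPC at 8-point (from 0.59 nM) final concentrations. Viability by CellTiter-Glo luminescence after 48 hours.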

The nature of experiment [6]: qHTS of pediatric cancer cell lines to identify multiple opportunities for drug repurposing: Primary screen for MG 63 (6-TG R) cells (AID 1347105). Further: nearly all actives have a fitted effect of over 50% in size. Further: potency means the concentration at half of the fitted maximal effect. On activity change, negative = cytotoxic: on the % scale 0 is the no-effect control and ±100 the full control effect. The method, boiled down: as §2
Experiment [7] can be described thus: qHTS of pediatric cancer cell lines to identify multiple opportunities for drug repurposing: Primary screen for control Hh wild type fibroblast cells (AID 1347106).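 Further: series mostly up to about 46 µM; on the % scale 0 is the no-effect control and ±100 the full control effect; a drop in luminescence marks cytotoxicity and a rise apparent proliferation; nearly all actives have a fitted effect of over 55% in size.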 The method, boiled down: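 Cells (500-1,000/well) in growth media were settled 5 h at 37 degrees C, then given compounds for 48 h. Viability was read as CellTiter-Glo luminescence. Primary runs used MIPE at 11 points (0.78 nM-46 µM) and NPC at 8 points (0.59 nM-46 µM); follow-ups used 11 points.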

The nature of experiment [8]: qHTS of pediatric cancer cell lines to identify multiple opportunities for drug repurposing: Primary screen for Rh30 cells (AID 1347107). Further: nearly all actives have a fitted effect of over 75% in size. Further: potency means the concentration at half of the fitted maximal effect. On activity change, negative = cytotoxic: series mostly up to about 46 µM; on the % scale 0 is the no-effect control and ±100 the full control effect. In a few lines: as §1
Experiment [9] can be described thus: qHTS of pediatric cancer cell lines to identify multiple opportunities for drug repurposing: Primary screen for Rh41 cells (AID 1347108). Further: nearly all actives have a fitted effect of over 70% in size. Further: potency means the concentration at half of the fitted maximal effect.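 On activity change, negative = cytotoxic: series mostly up to about 46 µM; luminescence drop marks cytotoxic hits.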 The method, boiled down: as §2
Experiment [10] can be described thus: qHTS of pediatric cancer cell lines to identify multiple opportunities for drug repurposing: Confirmatory screen for NB1643 cells (AID 1347109). Further: potency means the concentration at half of the fitted maximal effect; nearly all actives have a fitted effect of over 45% in size. The method, boiled down: as §1

Inconclusive results are not listed. A number with no mark means an inactive call. Activity calls are given as the source filed them. The call rests on the fitted dose curve; in most records, active means well fitted curve in the direction sought with a large enough effect; inconclusive means small, poorly fitted or top-dose-only effect, or another doubt; inactive means no such curve, though single readings can be large; an effect the other way counts as inactive or inconclusive.

For `CN1CC(=O)N/C1=N/C(=O)Nc1cccc(Cl)c1`, the Potency result in [1], in [2], in experiment [3], in experiment [4], in experiment [5] and in experiment [6] was “inactive” throughout. Moreover, the Potency result in experiment [7], in experiment [8] and in experiment [9] was “inactive” in each case.

On to `O=C(Nc1ccc(C(=O)O)c(O)c1)c1ccccc1`, for which the Potency result in experiment [1], in [2], in [3], in experiment [4], in experiment [5] and in experiment [6] was “inactive” throughout. Besides, the Potency result in experiment [7], in [8] and in experiment [9] was “inactive” in each case.

In the case of `CN(C)[C@@H]1C(=O)C(C(=O)NCN2CCCC2)=C(O)[C@@]2(O)C(=O)C3=C(O)c4c(O)cccc4[C@@](C)(O)C3C[C@@H]12` (stereo not given in full), the Potency entry in [1], in [2], in experiment [3], in experiment [4], in experiment [6] and in [7] was “inactive” throughout. Also, the Potency result in [8] and in experiment [9] was “inactive” each time.

Consider `CO[C@@]1(NC(=O)Cc2cccs2)C(=O)N2C(C(=O)O)=C(COC(N)=O)CS[C@@H]21`, for which the Potency result in experiment [1], in experiment [2], in experiment [3], in experiment [4], in [5] and in experiment [6] was “inactive” in each case. Further, the Potency entry in [7], in experiment [8] and in experiment [9] was “inactive” throughout.

As for `O=C(CCN1CCN(CCO)CC1)N1c2ccccc2Sc2ccc(C(F)(F)F)cc21`, the Potency result in [1], in experiment [2], in [3], in experiment [4], in experiment [5] and in [6] was “inactive” each time. Moreover, the Potency result in experiment [7], in experiment [8] and in experiment [9] was “inactive” in each case.

Take `CCCCCCCCCCCCCCCCCC(=O)O`: the Potency result in experiment [1], in [2], in experiment [3], in [4], in experiment [6] and in [7] was “inactive” each time. Also, the Potency result in experiment [8] and in [9] was “inactive” throughout.

As for `S=c1[nH]c2ccccc2s1`, the Potency entry in [1], in experiment [2], in [3], in experiment [4], in experiment [6] and in [7] was “inactive” in each case. Moreover, the Potency result in experiment [8] and in [9] was “inactive” each time.

Consider `COC(=O)c1nc(Cl)c(Cl)nc1N`, for which the Potency was 3.35 µM (active) in experiment [1]; 2.19 µM (active) in experiment [2]; 23.7 µM (active) in experiment [3]; 0.872 µM (active) in experiment [4]; 8.41 µM (active) in [6]; 21.1 µM (active) in experiment [8]. The Potency is 3.76 µM (active) in experiment [9] and 3.69 µM (active) in experiment [10]. Also, in experiment [7], the Potency result is “inactive”.

For the compound `Cc1[nH]cnc1CN1CCc2c(c3ccccc3n2C)C1=O`, the Potency entry in experiment [1], in experiment [2], in [3], in experiment [6], in experiment [7] and in experiment [8] was “inactive” throughout. In experiment [9], the Potency entry is “inactive”.

For `Cc1ccc(C(=O)c2ccc(CC(=O)O)n2C)cc1`, the Potency entry in experiment [1], in experiment [2], in experiment [3], in [4], in [6] and in experiment [7] was “inactive” in each case. The Potency entry in experiment [8] and in experiment [9] was “inactive” in each case.

As to `O=C(/C=C/c1ccccc1)NCCO`, the Potency result in [1], in experiment [2], in [3], in experiment [4], in experiment [6] and in experiment [7] was “inactive” throughout. Also, the Potency result in experiment [8] and in experiment [9] was “inactive” each time.

For `CCCCC1C(=O)N(c2ccccc2)N(c2ccc(O)cc2)C1=O` (stereo not given), the Potency in [1] was 5.96 µM (active); in [2] it was 5.5 µM (active); in [3], 8.41 µM (active); in [4], 11 µM (active); in experiment [6] it was 21.1 µM (active); in [9], 5.96 µM (active). Besides, the Potency result in experiment [7] was “inactive”.

For `O=C(O)c1cc(O)c(O)c(O)c1`, the Potency entry in experiment [1], in experiment [2], in experiment [3], in experiment [4], in experiment [6] and in experiment [7] was “inactive” each time. The Potency result in experiment [8] and in experiment [9] was “inactive” in each case.

Consider `CCOC(=O)c1ccccc1O`, for which the Potency result in experiment [1], in experiment [2], in [3], in [4], in experiment [6] and in [7] was “inactive” throughout. For the same compound, the Potency result in experiment [8] and in [9] was “inactive” in each case. For the same compound, the Potency in experiment [10] is 14.7 µM (active).

As for `CCCOC(=O)c1ccc(O)cc1`, the Potency result in experiment [1], in experiment [2], in experiment [3], in experiment [5], in [6] and in [7] was “inactive” throughout. The Potency entry in experiment [8] and in [9] was “inactive” throughout.

`Cc1ccc2c(n1)Oc1ccc(C(C)C(=O)OCC(=O)N(C)C)cc1C2` (stereo not given): the Potency entry in experiment [1], in experiment [2], in [3], in [4], in experiment [6] and in experiment [7] was “inactive” each time. The Potency result in experiment [8] and in experiment [9] was “inactive” throughout.

Take `N=C(N)N`: the Potency result in experiment [1], in experiment [2], in experiment [3], in experiment [4], in experiment [6] and in experiment [7] was “inactive” throughout. The Potency entry in experiment [8] and in experiment [9] was “inactive” each time.

Consider `COC(=O)Nc1nc2ccc(C(=O)C3CC3)cc2[nH]1`, for which the figures for the Potency in experiment [1], in [2] and in experiment [4] were 0.841 µM (active), 2.19 µM (active) and 1.1 µM (active), respectively. For the same compound, the Potency entry in experiment [3], in experiment [7] and in experiment [8] was “inactive” each time.

As for `CCC1C(=O)OCC1Cc1cncn1C` (stereo not given), the Potency entry in experiment [1], in [2], in experiment [3], in experiment [4], in experiment [6] and in experiment [7] was “inactive” each time. Moreover, the Potency entry in experiment [8] and in [9] was “inactive” in each case.

On to `Cc1ccc(O)c(-n2nc3ccccc3n2)c1`, for which the Potency result in experiment [1], in experiment [2], in experiment [3], in [4], in experiment [6] and in [7] was “inactive” each time. In addition, the Potency result in [8] and in experiment [9] was “inactive” throughout.

For the compound `c1ccc2sc(SN3CCOCC3)nc2c1`, the Potency result in experiment [1], in experiment [2], in experiment [3], in experiment [4], in [6] and in experiment [7] was “inactive” each time. The Potency entry in [8] and in [9] was “inactive” throughout.

Turning to `c1ccc2sc(SSc3nc4ccccc4s3)nc2c1`, the Potency result in [1], in [2], in experiment [3], in [4], in [6] and in experiment [8] was “inactive” throughout. In addition, the Potency entry in [9] is “inactive”.

`Nc1ccc(C(=O)O)c(O)c1`: the Potency result in [1], in experiment [2], in experiment [3], in [4], in experiment [6] and in [7] was “inactive” throughout. In addition, the Potency result in [8] and in [9] was “inactive” in each case.

With `CN1CCN(c2cc3c(nn2)Oc2ccccc2N3C)CC1`, the Potency entry in experiment [1], in experiment [2], in experiment [3], in experiment [6], in experiment [7] and in [8] was “inactive” each time. Besides, the Potency result in experiment [9] was “inactive”.

With `O=C(O)Cc1cccc(-c2cc(CCCCCCc3ccc(O[C@H]4O[C@H](CO)[C@@H](O)[C@H](O)[C@@H]4O)c(-c4cccc(CC(=O)O)c4)c3)ccc2O[C@H]2O[C@H](CO)[C@@H](O)[C@H](O)[C@@H]2O)c1`, the activity change, negative = cytotoxic is 9.16% [at 0.597 µM] in experiment [1]; 15.7% [at 0.745 µM] in [2]; 18.6% [at 0.597 µM] in experiment [3]; 10.4% [at 0.73 µM] in experiment [4]; -10.3% [at 0.597 µM] in [6]; 2.02% [at 0.597 µM] in experiment [7]. Moreover, the results for the activity change, negative = cytotoxic in [8] and in experiment [9] were 18.7% [at 0.597 µM] and 21.7% [at 0.597 µM], respectively.

The values are drawn from PubChem BioAssay (NCATS).
